Bioassay records deposited in PubChem by National Center for Advancing Translational Sciences (NCATS).
Hits are enriched below; roughly 13% of the tested compounds scored in any of these assays.
HCV inh = blocks hepatitis C virus; Potency, µM (highest dose often 41.8 µM), for inactives: at the highest dose activity change, negative = inhibition, actives largely listed as inhibitors; Huh7.5.1 HCVcc-Cre infection, luciferase reporter, 44 h; 3.4% of 340,000 active; active = well fitted inhibition curve with a large enough effect; inconclusive = small, poorly fitted or top-dose-only effect, or another doubt; inactive = no such curve, though single readings can be large or run the other way; also: potency is read from the fitted curve at half-maximal effect; % is scaled to controls: 0 for no effect and ±100 for the full control effect
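1,000 cells/well; 4 h culture; + compound; + HCVcc-Cre (~0.5 moi); 44 h; luciferase substrate, RT 15 min; read 15 sec.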
Marburg entry inh = inhibitors of Marburg virus binding or cell entry; Potency, µM (series often up to 37.8 µM), inactives show top-dose activity change, negative = inhibition, hits mostly inhibitors; 1.8% of 300,000 active; Marburg virus pseudotyped entry inhibition, cell reporter; calls by dose curve; tested in HEK293 cells; also: potency is read from the fitted curve at half-maximal effect; % is scaled to controls: 0 for no effect and ±100 for the full control effect
Cycloheximide cs = affects cycloheximide protein synthesis inhibition readout, counter-screen | cell reporter, cycloheximide protein synthesis inhibition counterscreen | max response, % | 12% of 300,000 active | AID 2314; in the data active = max response mostly above about 13%, no sharp cut-off; inactive = mostly below about 14%; also: read at 38.3 µM for the half of the compounds with a filed dose; 0% is about no effect
FMDV inh = antivirals against foot and mouth disease virus | 1.2% of 410,000 active | Potency, µM (top dose mostly 57.9 µM), without a hit: at the highest dose activity change, negative = inhibition, actives largely listed as inhibitors | FMDV antiviral cell-based qHTS; calls by dose curve; tested in HEK293T cells; also: read-out not given here; potency is read from the fitted curve at half-maximal effect; % is scaled to controls: 0 for no effect and ±100 for the full control effect; nearly all actives have a fitted effect of over 45% in size
Lassa entry inh = inhibitors of Lassa virus binding or cell entry | Lassa virus pseudotype entry inhibition, cell reporter | 1.2% of 300,000 active | Potency, µM (titrated, usually from 37.9 µM), inactives show top-dose activity change, negative = inhibition, actives largely listed as inhibitors; calls by dose curve; tested in HEK293 cells; also: potency is read from the fitted curve at half-maximal effect; % is scaled to controls: 0 for no effect and ±100 for the full control effect; nearly all actives have a fitted effect of over 50% in size
Shiga inhibitor = blocks Shiga toxin action in Vero cells; AID 2315; inhibition, % at 38.7 µM; 9.2% of 290,000 active; Vero cells, Shiga toxin protein synthesis inhibition reporter; in the data active = inhibition mostly above about 28%, no sharp cut-off; inactive = mostly below about 43%; also: 0% is about no effect
Numbers without * were called inactive; ? = inconclusive; nt = no result shown; [ ] = remark or other dose.

SMILES | HCV inh | Marburg entry inh | Cycloheximide cs | FMDV inh | Lassa entry inh | Shiga inhibitor
Cc1ccc(/C=C2\SC(=S)N(/N=C/c3cc([N+](=O)[O-])ccc3O)C2=O)o1 | 2% | 5% | 19* | 11% | -26% | 24
Cc1cc(=O)oc(C)c1C(=O)NCc1cccnc1 | 7% | 17% | 5 | 11% | 3% | -12
COc1cc(/C=N/NS(=O)(=O)c2ccc(C)cc2)ccc1OCc1ccc(C(=O)O)cc1 | 13% | ? | 42* | -37% | 6.3µM* | 146*
O=C(Nc1ccc(Cl)cc1Cl)c1ccc2c(c1)OCCO2 | ? | nt | nt | -25% | nt | nt
CC1CCCN(C(=O)COC(=O)COc2ccc(Cl)cc2)C1 (stereo not drawn) | -6% | 1% | nt | -17% | 22% | nt
COCCn1ccc2c(OCC(=O)NCCc3ccccc3)cccc2c1=O | 10µM* | -18%[46.1 µM] | nt | 32% | ? | nt
COc1ccc(N(C)C(=O)Cc2c(C(=O)O)n(C)c3ccccc23)c(OC)c1 | 35% | 32% | -3 | -9% | 5% | 1
Cc1onc(-c2ccccc2)c1C(=O)Nc1ccc(S(=O)(=O)N2CCCC2)cc1 | -28% | ? | 19* | 16% | ? | 34
COc1ccc(NC(=O)c2cccc3ccccc23)cc1 | -29% | ? | 20* | 17% | 10%[46.1 µM] | 21
Cn1cc(/C=N/n2cnc3scc(-c4ccc(Cl)cc4)c3c2=O)c2ccccc21 | 5.6µM* | ? | 1 | -24% | ? | -5
Cc1ccc(C(=O)Nc2ccc(S(=O)(=O)N3CCCC3)cc2)s1 | -6% | nt | 14* | 13% | nt | 50
O=C(CN1CCCC1)Nc1nc(-c2ccc3c(c2)CCN3C(=O)c2ccccc2F)cs1 | 10µM* | ? | 20* | 3% | ? | 31
O=C(Nc1ccc(S(=O)(=O)Nc2ccccc2)cc1)C1COc2ccccc2O1 (stereo not drawn) | ? | -20% | 2 | nt | -26% | 12
COc1ccc(C2(O)CCN(C(=O)NC3CCCCC3)CC2)cc1 | 11% | 3.7µM* | 13 | 5% | -6% | 24
CCN(CC)S(=O)(=O)c1cc(-c2nnc(-c3ccc(Br)cc3)o2)ccc1Br | ? | ? | -2 | ? | -13% | 8
C[C@@H](C(=O)NC1CCN(Cc2ccccc2)CC1)N1C(=O)N2CCc3c([nH]c4ccccc34)[C@@]2(C)C1=O | 7.9µM* | nt | -3 | ? | nt | -9
COc1ccc(-c2noc(-c3ccccc3NC(=O)c3cc(OC)c(OC)c(OC)c3)n2)cc1 | nt | 21%[46.1 µM] | nt | ? | 23%[46.1 µM] | nt
CCCNC(=O)CN1C(=O)COc2ccc(S(=O)(=O)N3CCCC3)cc21 | nt | 11%[46.1 µM] | nt | -8% | 1%[46.1 µM] | nt
Cc1ccc(/C=C/C(=O)NCc2cccs2)c(C)c1 | 6% | ? | 37* | 14% | ? | 53*
COc1ccc(-c2nnc(N(C)C(=O)c3cccnc3)s2)cc1 | 3% | -2% | 27* | 8% | 15% | 46
COc1ccc(OC)c(C(=O)c2coc3ccc(OC(C)=O)cc23)c1 | -7% | ? | 25 | 12% | 11µM* | 38*
Cn1nnnc1Sc1ncnc2scc(-c3ccc(F)cc3)c12 | ? | 8.2µM* | -6 | 16µM* | 4.1µM* | 19
O=C(CN1CCCCCC1)Nc1ccccc1 | 10% | ? | 5 | -1% | 1%[46.1 µM] | 12
CC(C)OC(=O)c1cccnc1SCC(=O)Nc1ccc(C(F)(F)F)cc1Cl | nt | nt | nt | 8% | 26%[46.1 µM] | nt
Nc1c2c(nc3ccc(Br)cc13)N(Cc1ccccc1)CC2 | 10µM* | -35% | 5 | -10% | -2% | 3
SMILES | HCV inh | Marburg entry inh | Cycloheximide cs | FMDV inh | Lassa entry inh | Shiga inhibitor
CCOc1ccc(OCC)c(NC(=O)c2cnc(SC)nc2-c2ccccc2)c1 | nt | nt | nt | ? | -16%[46.1 µM] | nt
O=C(Nc1ccc(F)cc1)c1cnccn1 | nt | nt | nt | 13% | nt | nt
Cc1ccc(N2C(=O)c3ccc(N)cc3C2=O)cc1 | -12% | ? | 30* | -8% | 4% | 67*
O=C(O)C/C(=C\c1ccc(Cl)cc1)c1nc2ccccc2o1 | 15% | 24%[46.1 µM] | -1 | 2% | -4% | -4
CCNc1nc(CN2CCCCC2)nc2scc(-c3ccccc3)c12 | 10µM* | 4.5µM* | -3 | ? | ? | -9
Cc1ccc(CSCC(=O)Nc2cc(S(=O)(=O)N3CCOCC3)ccc2OC(C)C)cc1 | ? | ? | nt | -16% | ? | nt
CN1CC(O)C(O)C(O)C1CO (stereo not drawn) | nt | 22% | nt | nt | 1% | nt
